These results are taken from PubChem BioAssay AID485349 (National Center for Advancing Translational Sciences (NCATS), 2010).

Hit rate of the full screen: of about 320,000 compounds, about 620 (0.19%) were called active. The entries come from a sample that favours actives as a whole. Values without a mark were called inactive. Calls come from the whole dose curve; as a rule, active = well fitted activation curve with a large enough effect; inconclusive = small, poorly fitted or top-dose-only effect; inactive = no such curve, though single readings can be large or run the other way.
Potency is the fitted concentration of half-maximal effect.

The experiment is described as follows: qHTS Assay for Identifying a Potential Treatment of Ataxia-Telangiectasia. For activation: % of control where 0% means no effect. Note: nearly all actives have a fitted effect of over 45% in size. The note with it: F2112 A-T fibroblasts, KAP-1 phosphorylation AlphaLISA, neocarzinostatin DNA damage 30 min before lysis; series mostly up to 57.5 µM; activation: at the top concentration. In a few lines:
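hTERT-immortalized A-T patient fibroblasts (F2112), 500 cells/well in OPTI-MEM, 1% FBS, got compounds for 60 min, then NCS for 30 min at 37C. Lysates were then assayed for phospho-KAP-1 by AlphaLISA (anti-pKAP1 donor, anti-KAP1 acceptor beads), 6 hr at 25C.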
In general terms: Quantitative high-throughput screening tests each substance at several concentrations.
As for `O=S(=O)(NC1CCN(S(=O)(=O)c2ccc3c(c2)OCCO3)CC1)c1c(F)cccc1F`, the “activation” value is -5%. With `CC/C=C/C(=O)N1CC2(CC(c3cccc(NC(=O)CC)c3)=NO2)C[C@H]1C(N)=O` (some centres undefined), the “activation” value is 0%.

As to `CC(=O)c1nc2ccccc2n1Cc1ccccc1`, the “activation” value was 2.27%. Turning to `COc1ccc(NC(=O)Cn2cc(C(=O)c3ccncc3)c(=O)c3cc(C)ccc32)cc1Cl`, the Potency was 28.2 µM (active). As for `CCOC(=O)N1CCC(Nc2c(NCCN3CCN(c4cccc(Cl)c4)CC3)c(=O)c2=O)CC1`, the “activation” value is 7.77%. On the same count and under the same terms, then `CCCCCCCCCCCCN1C(=O)CSC1c1cccnc1` (centres undefined), with 8.52%. The same measure, in the same setting: in the case of `Fc1ccc(CNCc2ccc(Br)cc2)cc1` it was 17.2%. Take `O=P(O)(CN1CCCCC1)CN1CCCCC1`: the “activation” value was 6.95%. Still for that read-out and setting: in the case of `COc1ccc2[nH]c3c(c2c1)CCN1C(=O)C(CC(=O)NCCc2ccccn2)C[C@H](C(=O)N2CCOCC2)[C@@]31C` (some centres undefined) it was 10.7%.

Consider `Cc1cc(C(C)(C)C)n2nc(C)c(-c3ccccc3)c2n1`, for which the “activation” value is 27.3%. As for `O=C(NCCc1csc(-c2ccccc2)n1)c1ccccc1F`, the Potency is 22.4 µM (active). For the compound `CC(C)(C)c1cc2cccnc2n1Cc1cccc(F)c1`, the Potency was 28.2 µM (active).

With `O=C1CCCN1C(=O)COc1ccc([N+](=O)[O-])cc1`, the “activation” value is -6.5%. Still for that read-out and setting: in the case of `CC1CCCN(C(=O)c2ccc3c(c2)C(=O)N(CCC2=CCCCC2)C3=O)C1` (centres undefined) it was -18.6%. Same read-out and setting: then `COC(=O)c1ccc(C2C(Oc3ccccc3C)C(=O)N2CCc2ccc(OC)c(OC)c2)cc1` (centres undefined), with 26.3%; and `COc1ccc(-c2nc(CCNC(=O)c3ccc(Br)o3)cs2)cc1`, with 11.6%.

Regarding `COc1ccc(N(CC(=O)Nc2ccc(C)cc2C)S(=O)(=O)c2ccccc2[N+](=O)[O-])c(OC)c1`, the activation is 2.47% [at 11.5 µM]. Same read-out and setting: then `CCCCNC(=O)C(C)N(CCN(C)C)C(=O)CCCCCN1C(=O)NC(c2ccc(Cl)cc2)C(C(=O)OCc2ccccc2)=C1C` (centres undefined), with 8.98%.

On to `O=C(Nc1cccc2c1N(C(=O)c1ccco1)CCC2)c1ccco1`, for which the Potency is 35.5 µM (active). As to `COCCn1c(C)cc(C(=O)COC(=O)/C=C/c2cccc(OC)c2)c1C`, the “activation” value was -1.3%. `CCOC(=O)C1=CN(Cc2ccc(Br)cc2)S(=O)(=O)NC1C` (centres undefined): the “activation” value is -9.89%. On the same count and under the same terms, then `CC(C)Cc1ccc(S(=O)(=O)N2CCN(C(=O)c3ccco3)CC2)cc1`, with 6.31%. On to `O=C(Nc1ccccc1N1CCN(C(=O)c2ccccc2)CC1)c1ccco1`, for which the “activation” value was 7.67%. On the same count and under the same terms, then `C[C@@H]1CN([C@@H](C)CO)C(=O)c2cc(NC(=O)C3CC3)ccc2O[C@H]1CN(C)C`, with 8.61%. Consider `O=C(OCCN=C1NS(=O)(=O)c2ccccc21)c1cccc([N+](=O)[O-])c1`, for which the “activation” value is 0.583%.

For the compound `CC1CC(C)(C)n2c(O)c(N=NC(N)=S)c3cccc1c32` (centres undefined), the Potency is 12.6 µM (active).

`CCCS(=O)(=O)Nc1ccc(-c2cn3c(n2)SCC3)cc1`: the “activation” value is 3.25%. For the compound `O=C(COC(=O)Cn1cnc2ccccc2c1=O)NCc1ccccc1Cl`, the “activation” value is -0.0324%. Still for that read-out and setting: in the case of `O=c1o[nH]c(-c2ccccc2)c1N=Nc1c(F)cccc1Cl` it was -14.2%.

Take `Cc1ccc(S(=O)(=O)N2CCN(C)CC2)cc1C(=O)NC1CCCCC1`: the “activation” value was 1.7%. The same measure, in the same setting: then `N=c1ccn(CC(=O)NC(N)=O)c2ccccc12`, with 6.18%. Same read-out and setting: in the case of `Cc1ccc(CNC(=O)Cc2cn(C)c3ccccc23)cc1` it was 12.3%; in that of `O=S(=O)(NCCc1csc(-c2ccccc2)n1)c1cccnc1`, -3.45%. On the same count and under the same terms, then `Nc1cc(N)nc(SCc2cccc(F)c2)n1`, with 24.3%; and `CCN(CC)P(=O)(Nc1ccc(SC(F)F)cc1)c1ccc(N(C)C)cc1NC(=O)c1ccco1` (centres undefined), with 1.66%; and `O=C(NCC1CCCO1)/C(=C\c1ccco1)NC(=O)c1ccccc1` (centres undefined), with 20.5%. Consider `O=C(NCc1ccco1)/C(=C/c1ccco1)NC(=O)c1ccccc1`, for which the “activation” value was -8.8%. Still for that read-out and setting: then `Cc1cccc(-n2c(SCC(=O)Nc3cccc(S(=O)(=O)NC4=NCCCCC4)c3)nc3ccccc3c2=O)c1C`, with 5.49%. Take `O=C(CNCc1cccs1)Nc1cc(S(=O)(=O)N2CCCC2)ccc1Cl`: the Potency was 3.16 µM (active). As for `COc1ccnc2c1c(=O)n(Cc1cccc(F)c1)c(=O)n2C`, the “activation” value is 3.98%.

As for `O=C(Nc1ccccc1C(=O)N1CCCCC1)c1ccco1`, the “activation” value was 8.96%. On to `O=C(Nc1ccccc1)N1CCC(C(=O)N2CCN(Cc3ccccc3)CC2)CC1`, for which the “activation” value was -5.34%. The same measure, in the same setting: in the case of `COc1ccc(C(C)NC(=S)NC2CCCCC2)cc1OC` (centres undefined) it was 7.74%. Consider `CC[C@]12c3[nH]c4ccc(Cl)cc4c3CCN1C(=O)[C@@H](CC(=O)NCCN1CCOCC1)C[C@@H]2C(=O)N1CCN(C(=O)C2CC2)CC1`, for which the “activation” value was -2.31%. On the same count and under the same terms, then `O=C(O)c1[nH]c2ccccc2c1C(c1cccc(O)c1)c1c(C(=O)O)[nH]c2ccccc12`, with -5.26%; and `CCN(C(=O)COC(=O)c1c(C)nn(-c2ccccc2)c1Cl)c1c(N)n(Cc2ccccc2)c(=O)[nH]c1=O`, with -3.48%. Still for that read-out and setting: then `O=C(NCCC(=O)N1O[C@@H]2C=C[C@H]1C2)OCC1c2ccccc2-c2ccccc21`, with -1.69% [at 11.5 µM]; and `CC(=O)C1=C(O)C(=O)N(c2ccc(S(N)(=O)=O)cc2)C1c1ccccc1F` (centres undefined), with -0.685%. The same measure, in the same setting: then `CSc1nnc(C2CCCN(CC(=O)Nc3ccccc3N3CCOCC3)C2)n1C(C)C` (centres undefined), with -1.38%.

As for `C/C=C\C=C\C(=O)N1CC2(CC(c3cccc(NC(=O)/C(C)=C\C)c3)=NO2)C[C@H]1C(N)=O` (some centres undefined), the Potency is 25.1 µM (active).

As to `Cc1cccc(CN2CCN(Cc3cnn(-c4ccccc4F)c3)CC2CCO)n1` (centres undefined), the “activation” value is 11.2%. Take `O=C(NCC1CCCO1)c1ccc(S(=O)(=O)Nc2ccc(F)cc2)cc1` (centres undefined): the “activation” value is 0.226%.

Turning to `CCOC(=O)N1CCC(Nc2c(NCCCN3CCN(CC)CC3)c(=O)c2=O)CC1`, the “activation” value was 0.0532%. Same read-out and setting: then `C/C=C(/C)C(=O)Nc1cccc(C2=NOC3(C2)C[C@@H](C(N)=O)N(C(=O)C2(C)CC2)C3)c1` (some centres undefined), with 32.3%.
